Results: PubChem BioAssay (EPA / NIEHS)
Where “and” joins values, the source holds several entries; their conditions need not be identical. Equal entries are not always repeated. Where a structure was tested more than once in an assay, its records may differ in their call. Calls of active or inactive are those of the source. The calls were made as follows: active = hit-call score of the fitted dose curve at least 0.9, where 1 is the maximum; inactive = score below 0.9.

How the values were obtained:
Settings in all cases: mRNA level, 48 h; actives raise or lower the signal
[1] = read-out: adenosine kinase (ADK) gene, ADK (gene 132); assay: LTEA_HepaRG_ADK: Life Technologies and Expression Analysis (LTEA) Assay for adenosine kinase (ADK) gene using HepaRG (AID 2283471)
Summary of the method: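 HepaRG (human liver), 48 h chemical exposure, 8-pt half-log series, top 100 uM, 0.5% DMSO vehicle. Readout: ADK mRNA by qRT-PCR vs housekeeping genes; bidirectional curve fit relative to DMSO baseline.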

[2] = read-out: BCL2L11 (gene 10018); assay: LTEA_HepaRG_BCL2L11: Life Technologies and Expression Analysis (LTEA) Assay for Bcl-2 (BCL2L11) gene using HepaRG (AID 2283473)
Summary of the method: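 Read-out is BCL2L11 transcript level by qRT-PCR, normalized to three housekeeping genes and fitted bidirectionally against 0.5% DMSO vehicle. HepaRG cells received chemicals for 48 h in serum-free induction medium, 100 uM down in half-log dilutions.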

[3] = read-out: Apolipoprotein A-V (APOA5) gene, APOA5 (gene 116519); assay: LTEA_HepaRG_APOA5: Life Technologies and Expression Analysis (LTEA) Assay for Apolipoprotein A-V (APOA5) gene using HepaRG (AID 2283474)
Summary of the method: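 Readout is APOA5 transcript level by qRT-PCR on Fluidigm dynamic arrays, normalized to three housekeeping genes. HepaRG cultures received chemicals for 48 h at up to 100 uM (half-log steps, 0.5% DMSO), with gain or loss scored relative to DMSO.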

[4] = read-out: Bcl-2 (BID) gene, BID (gene 637); assay: LTEA_HepaRG_BID: Life Technologies and Expression Analysis (LTEA) Assay for Bcl-2 (BID) gene using HepaRG (AID 2283476)
Summary of the method: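 HepaRG, 48 h exposure, 8-pt half-log series, top 100 uM, 0.5% DMSO vehicle, duplicates. Readout: BID mRNA by TaqMan qRT-PCR; housekeeping-normalized; bidirectional curve fit vs DMSO baseline.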

[5] = read-out: Caspase-3 (Homo sapiens) (UniProt P42574); assay: LTEA_HepaRG_CASP3: Life Technologies and Expression Analysis (LTEA) Assay for cysteine-aspartic acid protease (CASP3) using HepaRG (AID 2283477)
Summary of the method: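 Read-out is CASP3 mRNA level by TaqMan qRT-PCR in human HepaRG cells after 48 h chemical exposure. Eight half-log concentrations topping at 100 uM were tested in 0.5% DMSO; gain or loss was fitted relative to DMSO.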

[6] = read-out: Cytochrome P450 (CYP24A1), CYP24A1 (gene 1591); assay: LTEA_HepaRG_CYP24A1: Life Technologies and Expression Analysis (LTEA) Assay for Cytochrome P450 (CYP24A1) using HepaRG (AID 2283478)
Summary of the method: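 HepaRG, 48 h chemical exposure, 8-pt half-log CRC from 100 uM, 0.5% DMSO vehicle, duplicates. Endpoint: CYP24A1 mRNA by Fluidigm TaqMan qRT-PCR, normalized ACTB/GAPDH/POLR2A; gain/loss fit vs DMSO.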

[7] = read-out: cysteine-aspartic acid protease (CASP8), CASP8 (gene 841); assay: LTEA_HepaRG_CASP8: Life Technologies and Expression Analysis (LTEA) Assay for cysteine-aspartic acid protease (CASP8) using HepaRG (AID 2283480)
Summary of the method: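 qRT-PCR readout of CASP8 mRNA, normalized to three housekeeping genes, after 48 h chemical exposure of HepaRG cells; 8-point half-log series, top 100 uM, 0.5% DMSO vehicle. Bidirectional curve fitting against DMSO baseline.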

[8] = read-out: Cytochrome P450 (CYP2B6), CYP2B6 (gene 1555); assay: LTEA_HepaRG_CYP2B6: Life Technologies and Expression Analysis (LTEA) Assay for Cytochrome P450 (CYP2B6) using HepaRG (AID 2283481)
Summary of the method: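 HepaRG cells plated 48 h, switched to serum-free induction medium, then dosed 48 h (8 points, half-log from 100 uM, 0.5% DMSO). RNA isolated; CYP2B6 expression measured by qRT-PCR; gain or loss fitted relative to DMSO.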

[9] = read-out: Cytochrome P450 2C19 (Homo sapiens) (UniProt P33261); assay: LTEA_HepaRG_CYP2C19: Life Technologies and Expression Analysis (LTEA) Assay for CYP2C19 using HepaRG (AID 2283482)
Summary of the method: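 Transcript levels of CYP2C19 were quantified by qRT-PCR after HepaRG cells were treated for 48 hours with test chemicals up to 100 uM (eight half-log concentrations, 0.5% DMSO vehicle). Gain or loss of signal was fitted relative to DMSO.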

[10] = read-out: CYP2C9 (gene 1559); assay: LTEA_HepaRG_CYP2C9: Life Technologies and Expression Analysis (LTEA) Assay for CYP2C9 using HepaRG (AID 2283484)
Summary of the method: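 HepaRG, 48 h dosing, 8-pt half-log series, top 100 uM, 0.5% DMSO vehicle. Read-out: CYP2C9 transcript by TaqMan qRT-PCR, housekeeping-normalized (ACTB/GAPDH/POLR2A). Gain or loss fitted vs DMSO baseline.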

[11] = read-out: CYP2E1 (gene 1571); assay: LTEA_HepaRG_CYP2E1: Life Technologies and Expression Analysis (LTEA) Assay for CYP2E1 using HepaRG (AID 2283485)
Summary of the method: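 CYP2E1 transcript was measured by TaqMan qRT-PCR in human HepaRG cultures after 48 h chemical exposure (top 100 uM, half-log steps, 0.5% DMSO vehicle). Housekeeping-gene normalization; gain or loss fitted relative to DMSO baseline.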

[12] = read-out: CYP4A11 (gene 1579); assay: LTEA_HepaRG_CYP4A11: Life Technologies and Expression Analysis (LTEA) Assay for CYP4A11 using HepaRG (AID 2283486)
Summary of the method: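 HepaRG, 48 h chem exposure, 8 conc (100 uM top, half-log), 0.5% DMSO vehicle; qRT-PCR readout, housekeeping-gene normalized; bidirectional curve fit vs DMSO baseline.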

[13] = read-out: DNA damage-inducible transcript 3 (DDIT3), DDIT3 (gene 1649); assay: LTEA_HepaRG_DDIT3: Life Technologies and Expression Analysis (LTEA) Assay for DNA damage-inducible transcript 3 (DDIT3) using HepaRG (AID 2283488)
Summary of the method: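 qRT-PCR readout (Fluidigm TaqMan), housekeeping-normalized to ACTB, GAPDH, POLR2A. HepaRG cells, 48 h exposure, 8-point half-log series from 100 uM in 0.5% DMSO, duplicates. Gain or loss of signal fitted against DMSO baseline.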

[14] = read-out: Pro-epidermal growth factor (Homo sapiens) (UniProt P01133); assay: LTEA_HepaRG_EGF: Life Technologies and Expression Analysis (LTEA) Assay for Epidermal growth factor (EGF) using HepaRG (AID 2283489)
Summary of the method: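 HepaRG, 48 h dosing, 100 uM top, half-log x8, 0.5% DMSO. Readout: TaqMan qRT-PCR (Fluidigm array), housekeeping-normalized. Gain or loss of signal fit vs DMSO.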

[15] = read-out: Early growth response protein 1 (EGR1) transcription factor, EGR1 (gene 1958); assay: LTEA_HepaRG_EGR1: Life Technologies and Expression Analysis (LTEA) Assay for Early growth response protein 1 (EGR1) transcription factor using HepaRG (AID 2283490)
Summary of the method: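 HepaRG, 48 h exposure, 8-pt half-log series from 100 uM, 0.5% DMSO vehicle; EGR1 transcript by TaqMan qRT-PCR (Fluidigm array), housekeeping-normalized; bidirectional fit relative to DMSO baseline.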

[16] = read-out: Cytochrome P450 3A4 (Homo sapiens) (UniProt P08684); assay: LTEA_HepaRG_CYP3A4: Life Technologies and Expression Analysis (LTEA) Assay for CYP3A4 using HepaRG (AID 2283487)
Summary of the method: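 CYP3A4 transcript measured by TaqMan qRT-PCR and normalized to three housekeeping genes after 48 h chemical exposure of human HepaRG cells. Top concentration 100 uM, half-log steps, 0.5% DMSO vehicle; gain or loss fitted against DMSO baseline.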

[17] = read-out: CYP2C8 (gene 1558); assay: LTEA_HepaRG_CYP2C8: Life Technologies and Expression Analysis (LTEA) Assay for CYP2C8 using HepaRG (AID 2283483)
Summary of the method: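 HepaRG (human liver line), 48 h chemical exposure, 8-pt half-log series from 100 uM, 0.5% DMSO vehicle. Readout: CYP2C8 transcript by qRT-PCR, housekeeping-normalized. Bidirectional fit vs DMSO baseline.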

Measured: AC50

Cytochrome P450 3A4 (Homo sapiens), sequence (P08684 whole entry, looked up): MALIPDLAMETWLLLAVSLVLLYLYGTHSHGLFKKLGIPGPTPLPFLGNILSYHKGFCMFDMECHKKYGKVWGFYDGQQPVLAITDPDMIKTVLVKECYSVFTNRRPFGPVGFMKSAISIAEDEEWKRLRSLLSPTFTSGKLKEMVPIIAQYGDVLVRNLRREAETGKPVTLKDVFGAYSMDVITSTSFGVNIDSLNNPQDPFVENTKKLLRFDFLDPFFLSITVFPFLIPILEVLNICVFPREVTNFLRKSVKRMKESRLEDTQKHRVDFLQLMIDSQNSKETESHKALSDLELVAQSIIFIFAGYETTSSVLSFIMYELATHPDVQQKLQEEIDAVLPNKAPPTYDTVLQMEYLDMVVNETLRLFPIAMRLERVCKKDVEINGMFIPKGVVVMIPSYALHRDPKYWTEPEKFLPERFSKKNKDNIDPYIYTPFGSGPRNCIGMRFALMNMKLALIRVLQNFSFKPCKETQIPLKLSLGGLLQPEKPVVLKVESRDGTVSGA
Caspase-3 (Homo sapiens), sequence (P42574 whole entry, looked up): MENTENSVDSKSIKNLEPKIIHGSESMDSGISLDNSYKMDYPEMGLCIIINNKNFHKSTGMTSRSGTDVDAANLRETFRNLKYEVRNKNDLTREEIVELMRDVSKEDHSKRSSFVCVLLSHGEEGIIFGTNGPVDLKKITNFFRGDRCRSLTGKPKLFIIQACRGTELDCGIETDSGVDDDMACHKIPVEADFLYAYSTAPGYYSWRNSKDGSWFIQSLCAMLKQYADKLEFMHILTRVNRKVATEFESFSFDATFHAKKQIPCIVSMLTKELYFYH
Cytochrome P450 2C19 (Homo sapiens), sequence (P33261 whole entry, looked up): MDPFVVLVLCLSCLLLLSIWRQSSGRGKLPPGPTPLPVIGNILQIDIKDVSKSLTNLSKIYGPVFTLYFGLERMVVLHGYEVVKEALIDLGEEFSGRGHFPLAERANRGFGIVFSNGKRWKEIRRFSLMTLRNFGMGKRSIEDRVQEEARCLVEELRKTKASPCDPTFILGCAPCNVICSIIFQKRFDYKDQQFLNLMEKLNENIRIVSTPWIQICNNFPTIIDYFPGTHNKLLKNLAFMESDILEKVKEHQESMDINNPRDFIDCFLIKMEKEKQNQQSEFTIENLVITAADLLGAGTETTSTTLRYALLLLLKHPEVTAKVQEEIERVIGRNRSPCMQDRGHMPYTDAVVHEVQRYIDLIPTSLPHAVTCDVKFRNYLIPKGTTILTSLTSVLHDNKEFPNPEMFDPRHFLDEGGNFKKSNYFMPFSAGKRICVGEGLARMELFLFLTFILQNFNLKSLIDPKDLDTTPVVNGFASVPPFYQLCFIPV

ClC1C(Cl)C(Cl)C(Cl)C(Cl)C1Cl (centres undefined)
active: [8] 758 nM and 392 nM | [9] 1.1 µM and 1.12 µM | [10] 1.93 µM | [11] 22.3 µM and 5.02 µM | [12] 12.6 µM | [14] 1.92 µM
inactive: [1] | [2] | [3] | [4] | [5] | [6] | [7] | [10] | [12] | [13] | [14] | [15]

O=C(O)COc1ccc(Cl)cc1Cl
active: [8] 20.8 µM | [11] 29.3 µM | [12] 38.1 µM
not listed: [9] | [17]
inactive: all other assays above

CCC(C)Nc1c([N+](=O)[O-])cc(C(C)(C)C)cc1[N+](=O)[O-] (centres undefined)
active: [8] 3.52 µM | [11] 49.3 µM | [12] 50 µM | [16] 6.12 µM | [14] 10.7 µM
not listed: [9] | [17]
inactive: all other assays above

CC1(c2ccc(Oc3ccccc3)cc2)OC(=O)N(Nc2ccccc2)C1=O (centres undefined)
inactive: [4] | [5] | [6] | [14]
active: [1] 73.7 µM | [2] 11.7 µM | [3] 28.3 µM | [7] 11.7 µM | [8] 8.83 µM | [10] 17.4 µM | [11] 5.56 µM | [12] 8.16 µM | [16] 26.2 µM | [13] 8.41 µM | [15] 82.1 µM

COP(=S)(OC)Oc1ccc(SC)c(C)c1
active: [8] 7.23 µM | [11] 18.9 µM
not listed: [9] | [16] | [17]
inactive: all other assays above

CCC(C)(C)C(=O)OC1=C(c2ccc(Cl)cc2Cl)C(=O)OC12CCCCC2
active: [3] 50 µM | [11] 23.1 µM | [16] 25 µM
not listed: [9] | [17]
inactive: all other assays above

CCC(C)(NC(=O)c1cc(Cl)c(C)c(Cl)c1)C(=O)CCl (centres undefined)
inactive: [2] | [3] | [6] | [14] | [15]
active: [1] 92.1 µM | [4] 82.9 µM | [5] 92.4 µM | [7] 89.8 µM | [8] 90.1 µM | [17] 81.6 µM | [10] 79.5 µM | [11] 44 µM | [12] 50.2 µM | [16] 88.2 µM | [13] 78.3 µM

N#Cc1c(Cl)c(Cl)c(Cl)c(C#N)c1Cl
active: [11] 66.1 µM | [12] 50 µM | [16] 19 µM | [13] 19.1 µM | [14] 6.66 µM
not listed: [9] | [17]
inactive: all other assays above

CNC(=O)Oc1cccc(N=CN(C)C)c1
not listed: [9] | [17]
inactive: all other assays above

COc1nn(CSP(=S)(OC)OC)c(=O)s1
active: [8] 4.94 µM
not listed: [9] | [17]
inactive: all other assays above

O=C(O)C(F)(F)C(F)(F)C(F)(F)C(F)(F)C(F)(F)C(F)(F)C(F)(F)F
active: [8] 17.9 µM and 3.15 µM | [12] 12.8 µM and 6.48 µM | [15] 12.1 µM
inactive: [1] | [2] | [3] | [4] | [5] | [6] | [7] | [10] | [11] | [16] | [13] | [14] | [15]

N#CN
not listed: [9] | [17]
inactive: all other assays above
